Test [1] in a line: qHTS assay to identify small molecule agonists of H2AX (AID 1224845; active = well fitted activation curve with a large enough effect in the signal ratio in the repeat runs, not every such curve was filed as active; the % refers to the signal ratio; also: % is scaled to controls: 0 for no effect and ±100 for the full control effect). In outline:
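Wild-type CHO-K1 cells, plated overnight, exposed 3hr at 37C to 15 concentrations (0.76% DMSO final). Lysed, then HTRF anti-pH2AX (S139) cryptate and anti-H2AX-d2 antibodies, 24 hr room temperature; 665/620 nm emission read.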
In general terms: Quantitative high-throughput screening tests each substance at several concentrations.

Test [2] can be described thus: qHTS assay to identify small molecule agonists of the hypoxia (HIF-1) signaling pathway (AID 1224846; active = well fitted activation curve with a large enough effect in the signal ratio in the repeat runs, not every such curve was filed as active; the % refers to the signal ratio; also: % is scaled to controls: 0 for no effect and ±100 for the full control effect). In outline: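 Measured by blue/green FRET after loading CCF4-AM: beta-lactamase expressed from a hypoxia response element in ME-180 cells. Test agents were delivered in DMSO and left 17 hrs; cells had been plated 5 hrs earlier in low-serum (0.5% dialyzed FBS) medium.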

Test [3] can be described thus: qHTS assay to identify small molecule agonists of H2AX - cell viability counter screen (AID 1224847; calls by dose curve; also: nearly all actives have a fitted effect of over 30% in size; also: potency is read from the fitted curve at half-maximal effect). An outline of the steps:
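We seed wild-type CHO-K1 cells overnight, treat them for 3 hr at 37C with compounds in 15-concentration series, and quantify remaining viability by CellTiter-Glo luminescence.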

A short description of test [4]: qHTS RealTime-Glo MT Cell Viability Assay in HepG2 cells - 24 hour (AID 1224867). Also: % is scaled to controls: 0 for no effect and ±100 for the full control effect; nearly all actives have a fitted effect of over 50% in size. An outline of the steps: (§1)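 HepG2 suspension premixed with RealTime-Glo reagents is plated at 600 cells per well and left 5 h at 37 C/5% CO2. Compounds in DMSO then go in, and bioluminescence reflecting viable cell number is recorded over 40 h.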
A short description of test [5]: qHTS RealTime-Glo MT Cell Viability Assay in HEK293 cells - 32 hour (AID 1224868). Also: top concentration of the series differs between compounds; % is scaled to controls: 0 for no effect and ±100 for the full control effect; nearly all actives have a fitted effect of over 50% in size. An outline of the steps:
(§2)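 Reads taken at 0, 8, 16, 24, 32 and 40 h from the same wells. HEK293 cells (600/well) carried RealTime-Glo reagents from seeding, with compound added after a 5 h settle at 37 C.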

A short description of test [6]: A CellTox Green Cytotoxicity Assay to monitor cytotoxicity in HEK293 cells - 0 hour (AID 1224869). Also: % is scaled to controls: 0 for no effect and ±100 for the full control effect; nearly all actives have a fitted effect of over 50% in size. In outline: (§3)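 Each value comes from one timepoint of a single continuous run in which HEK293 cells with CellTox Green were exposed to compound for up to 40 h at 37 C, dye fluorescence rising with cell death.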
Test [7] in a line: qHTS RealTime-Glo MT Cell Viability Assay in HEK293 cells - 16 hour (AID 1224872). Also: top concentration of the series differs between compounds; % is scaled to controls: 0 for no effect and ±100 for the full control effect; nearly all actives have a fitted effect of over 50% in size. An outline of the steps:
as §2

Test [8] can be described thus: qHTS RealTime-Glo MT Cell Viability Assay in HepG2 cells - 8 hour (AID 1224873). Also: % is scaled to controls: 0 for no effect and ±100 for the full control effect; nearly all actives have a fitted effect of over 55% in size. In outline:
(§4)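 HepG2 cells (600/well) mixed with RealTime-Glo MT reagent, settled 5 h at 37 C/5% CO2 before compound addition. Nonlytic NanoLuc luminescence from viable-cell prosubstrate reduction read repeatedly during 40 h treatment at 37 C.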

Test [9] can be described thus: qHTS RealTime-Glo MT Cell Viability Assay in HEK293 cells - 40 hour (AID 1224874). Conditions: RealTime-Glo luminescence; max response: hits give low values. In outline: (§5)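 qHTS format; HEK293 cells with NanoLuc/prosubstrate reagent, 37 C/5% CO2 for 5 h pre-dosing; compounds 23 nL in DMSO; luminescence at each time point reflects viable cells.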
Test [10] is described as follows: A CellTox Green Cytotoxicity Assay to monitor cytotoxicity in HEK293 cells - 24 hour (AID 1224875). Also: % is scaled to controls: 0 for no effect and ±100 for the full control effect; nearly all actives have a fitted effect of over 45% in size. An outline of the steps:
as §3

A short description of test [11]: A CellTox Green Cytotoxicity Assay to monitor cytotoxicity in HepG2 cells - 16 hour (AID 1224876). Also: % is scaled to controls: 0 for no effect and ±100 for the full control effect; nearly all actives have a fitted effect of over 45% in size. An outline of the steps:
(§6)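 Continuous culture of HepG2 cells with a membrane-impermeant DNA dye; rising fluorescence marks dead cells. Compound exposure lasted up to 40 h at 37 C, with reads every 8 h from 0 h.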

Test [12] can be described thus: qHTS RealTime-Glo MT Cell Viability Assay in HepG2 cells - 32 hour (AID 1224877). Also: % is scaled to controls: 0 for no effect and ±100 for the full control effect; nearly all actives have a fitted effect of over 55% in size. In outline:
as §1

Test [13] can be described thus: A CellTox Green Cytotoxicity Assay to monitor cytotoxicity in HepG2 cells - 24 hour (AID 1224878). Also: % is scaled to controls: 0 for no effect and ±100 for the full control effect; nearly all actives have a fitted effect of over 45% in size. In outline:
as §6

Test [14] can be described thus: A CellTox Green Cytotoxicity Assay to monitor cytotoxicity in HepG2 cells - 40 hour (AID 1224879). Also: % is scaled to controls: 0 for no effect and ±100 for the full control effect; nearly all actives have a fitted effect of over 40% in size. An outline of the steps: as §6
Test [15] is described as follows: qHTS RealTime-Glo MT Cell Viability Assay in HEK293 cells - 0 hour (AID 1224880). Also: top concentration of the series differs between compounds; % is scaled to controls: 0 for no effect and ±100 for the full control effect; nearly all actives have a fitted effect of over 45% in size. In outline: as §5
Test [16] can be described thus: A CellTox Green Cytotoxicity Assay to monitor cytotoxicity in HEK293 cells - 32 hour (AID 1224881). Also: % is scaled to controls: 0 for no effect and ±100 for the full control effect; nearly all actives have a fitted effect of over 40% in size. In outline:
as §3

Test [17] is described as follows: qHTS RealTime-Glo MT Cell Viability Assay in HepG2 cells - 40 hour (AID 1224870). An outline of the steps:
as §4

Test [18] can be described thus: A CellTox Green Cytotoxicity Assay to monitor cytotoxicity in HEK293 cells - 40 hour (AID 1224871). In outline:
as §3

A short description of test [19]: qHTS assay to identify small molecule antagonists of the estrogen related receptor (ERR) signaling pathway from Tox21 library (AID 1224848). An outline of the steps:
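Luminescent reporter read-out (ONE-Glo) from NTP's ERR cell line after 18 h treatment at 37 C with DMSO-dissolved Tox21 compounds; cells pre-plated 6 h beforehand at 2,000 per well.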

The nature of test [20]: qHTS assay to identify small molecule agonists of the estrogen related receptor (ERR) signaling pathway from Tox21 library (AID 1224849; calls by dose curve; also: % is scaled to controls: 0 for no effect and ±100 for the full control effect; nearly all actives have a fitted effect of over 15% in size). The conditions noted are these: ERR reporter cell line, ONE-Glo luciferase, 18 h; at 92.4 µM (top of the series) unless noted. An outline of the steps: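 We plated ERR reporter cells, waited 6 h, added compounds in DMSO by pin tool and incubated them 18 h at 37 C. ONE-Glo was then added and luminescence read after 30 min.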

Unmarked numbers belong to inactive results. Inconclusive results are not listed. The source made the active and inactive calls. Unless noted, calls follow the shape of the dose curve; as a rule, active = well fitted curve in the direction sought with a large enough effect in the repeat runs; inconclusive = weak or mixed curves; inactive = no such curve, though single readings can be large; an effect the other way counts as inactive or inconclusive.

For the compound `O=NN1CCCCCC1`, the Potency result in test [1], in test [3], in test [4], in test [5], in [6] and in [7] was “inactive” throughout. Also, the Potency result in [8], in test [10], in test [11], in test [12], in [13] and in [14] was “inactive” throughout. Besides, the Potency result in test [15] and in test [16] was “inactive” each time. The outcome in test [2] was inactive. For the same compound, the max response in test [9] is 0.127%.
As to `COC(=O)c1cncn1C(C)c1ccccc1` (stereo not drawn), the Potency entry in test [1], in test [3], in [4], in test [5], in test [6] and in test [17] was “inactive” in each case. Further, the Potency entry in test [7], in test [8], in [10], in test [11], in test [12] and in [13] was “inactive” in each case. For the same compound, the Potency result in test [14], in [15] and in test [16] was “inactive” throughout. Further, the outcome in test [2] was inactive.
In the case of `Brc1ccccc1`, the Potency entry in test [1], in test [3], in [4], in test [5], in test [6] and in [18] was “inactive” each time. The Potency result in [7], in test [8], in test [10], in test [11], in test [12] and in [13] was “inactive” in each case. Also, the Potency result in [14], in test [15] and in test [16] was “inactive” in each case. In addition, in test [2], the call was inactive. Besides, the max response in [9] was -2.8%.
For the compound `NC(=O)C(Cl)(Cl)Cl`, the Potency entry in test [1], in test [3], in [4], in test [5], in test [6] and in test [18] was “inactive” in each case. The Potency entry in [7], in [8], in test [10], in [11], in test [12] and in test [13] was “inactive” throughout. Moreover, the Potency result in [14] was “inactive”. Besides, the compound was called inactive in [2].
On to `CCOC(=O)CBr`, for which the Potency entry in test [1], in test [3], in test [4], in test [6], in [18] and in test [8] was “inactive” in each case. In addition, the Potency result in test [10], in test [11], in test [12], in [13], in [14] and in [15] was “inactive” each time. In addition, the call in test [2] was inactive. Further, in [9], the max response was -15%.
Turning to `C=CC(=O)OC`, the Potency entry in [1], in [3], in test [4], in [5], in test [6] and in test [18] was “inactive” throughout. Also, the Potency result in [7], in [8], in test [10], in test [11], in test [12] and in test [13] was “inactive” each time. The Potency entry in [14], in test [15] and in [16] was “inactive” throughout. Further, in test [2], the compound was called inactive. Further, the max response in test [9] was 0.596%.
Regarding `O=C=Nc1ccc(Cl)cc1`, the Potency result in [1], in [3], in test [4], in test [5], in [6] and in test [17] was “inactive” in each case. Also, the Potency entry in test [18], in test [7], in test [8], in test [10], in test [11] and in test [12] was “inactive” each time. The Potency entry in test [13] and in test [15] was “inactive” throughout.
Regarding `O=[N+]([O-])c1ccc(F)c([N+](=O)[O-])c1`, the Potency result in test [1], in test [4], in test [6], in [17], in test [18] and in test [8] was “inactive” in each case. For the same compound, the Potency result in [10], in test [11], in test [12], in test [13], in test [14] and in test [16] was “inactive” throughout. Besides, the values for the Potency in test [3] and in test [19] were 57.2 µM (active) and 43.7 µM (active), respectively. The activity change, positive = activation in test [20] was -38.2%.

The record behind these values is PubChem BioAssay (Tox21).
